TMEM16A inh: TMEM16A chloride channel inhibitors, primary screen, cell-based, HTS. 310,000 tested, 1.2% active. normalized B-score (activity score, 25-100; higher = stronger inhibition) at 10 µM. AID 588511, 2011. Anoctamin-1 (Mus musculus), Q8BHY3. HEK293 TMEM16A/YFP iodide influx fluorescence, ionomycin;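 active = ratio plate-corrected score three or more library SD toward inhibition, starting fluorescence score within five deviations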;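 note: score derived from kinetic fluorescence span divided by baseline fluorescence per well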
KCNK9 block: KCNK9 potassium channel inhibitors, primary screen, HEK293 cells, thallium flux; Potassium channel subfamily K member 9 (Homo sapiens), Q9NPC2; FluxOR thallium flux fluorescence; active compounds read low; B-score at 10 µM; 310,000 tested, 1.2% active; AID 488922, 2010;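 active = ratio B-score over 3 SD below the library mean, with starting fluorescence within 5 SD of its mean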;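 note: negative B-score means less thallium flux so channel inhibition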
ANO1 activ: TMEM16A chloride channel activators or potentiators, primary screen, cell-based, HTS | Anoctamin-1 (Mus musculus), Q8BHY3 | B-score at 10 µM | 340,000 tested, 0.3% active | HEK293 TMEM16A/YFP-H148Q/I152L, iodide quench fluorescence; active compounds read low;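 active = fluorescence-ratio B-score plate-corrected deviation score at least 3 library SD below zero, with starting fluorescence score within 5 deviations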;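 note: channel opened by trigger with iodide after compound preincubation; score built on the fluorescence ratio of max minus min over baseline; more negative score means more quench and so TMEM16A activation or potentiation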
KCNK3 inh: human KCNK3 channel inhibitors, primary screen, CHO cells, FluxOR thallium flux, B-score; Potassium channel subfamily K member 3 (Homo sapiens), O14649; FluxOR fluorescence; active compounds read low; B-score at 10 µM; 340,000 tested, 0.84% active; AID 602410, 2012;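 active = B-score under library mean minus 4 SD, starting fluorescence ratio at most library mean plus 5 SD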;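 note: more negative B-score means stronger inhibition of thallium flux through KCNK3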
Target sequence (O14649 whole entry, looked up): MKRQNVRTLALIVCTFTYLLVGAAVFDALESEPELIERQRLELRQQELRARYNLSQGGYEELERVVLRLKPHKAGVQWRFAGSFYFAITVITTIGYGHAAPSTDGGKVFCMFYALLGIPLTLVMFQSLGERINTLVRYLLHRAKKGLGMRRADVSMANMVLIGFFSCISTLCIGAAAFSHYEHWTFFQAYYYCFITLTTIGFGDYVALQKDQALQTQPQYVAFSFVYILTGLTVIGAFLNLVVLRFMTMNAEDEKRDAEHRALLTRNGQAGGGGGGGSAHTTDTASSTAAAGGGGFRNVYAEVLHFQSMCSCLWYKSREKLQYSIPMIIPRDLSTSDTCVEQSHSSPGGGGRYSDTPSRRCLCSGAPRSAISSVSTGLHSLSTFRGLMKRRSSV
Kir21 inh: inhibitors of mouse Kir2.1 inward-rectifier potassium channel | Inward rectifier potassium channel 2 (Mus musculus), P35561 | HEK293-Kir2.1, FluxOR thallium flux fluorescence; active compounds read low | B-score at 10 µM | 310,000 tested, 0.85% active | AID 1672, 2009;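 active = fluorescence ratio B-score at or below minus 3 SD of library scores, with starting-brightness B-score within 2 SD, cut at about -4.2 in these data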;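 note: channel flux triggered by added potassium and thallium sulfate stimulus; B-score of peak minus minimum fluorescence over baseline after thallium stimulus; more negative B-score means stronger Kir2.1 block with less thallium influx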
Numbers stand for hits; . = inactive; / = no result given. In the library only some 3.5% were active in any assay of this set; here they are far more common.

SMILES	TMEM16A inh	KCNK9 block	ANO1 activ	KCNK3 inh	Kir21 inh
Cc1nc(N2CCN(c3ccccn3)CC2)c2c(C)c(C(=O)Nc3ccccc3F)sc2n1	.	.	.	.	.
COc1ccc(CCN=C(N)NS(=O)(=O)c2ccc(F)cc2)cc1	.	.	.	.	.
Clc1ccc(OCCCNCc2ccccc2)c2ccccc12	.	.	.	.	-12.8
CCOc1ccc(NS(=O)(=O)c2cc3c(cc2C)N(C)CCO3)cc1	.	.	-9	.	.
CCC12CN(S(=O)(=O)c3ccc(C)cc3)CC(CC)(CN(S(=O)(=O)c3ccc(C)cc3)C1)C2=O	.	.	.	-9.1	.
Cc1ccc(C(=O)NCC(=O)NCCSc2ccc(Br)cc2)cc1	.	.	.	.	.
CN(C)CCNC(=O)COc1ccc(C23CC4CC(CC(C4)C2)C3)cc1	.	.	.	.	-6.5
CCOc1ccc(S(=O)(=O)Nc2ccc(C(=O)N3CCC3)cc2)cc1	.	.	.	.	.
O=C(Nc1ccccc1Cl)C(Cl)C(=O)c1ccccc1 (configuration not stated)	/	/	.	.	/
CC(=O)Nc1ccc(-c2csc(NC(=O)CC(NC(C)=O)c3ccccc3)n2)cc1 (configuration not stated)	.	.	.	.	.
CNC(=S)N1CCc2cc(OC)c(OC)cc2C1	.	.	.	.	.
Cc1ccc(OCC(=O)Nc2ccc(N3CCN(C(=O)c4ccco4)CC3)cc2)cc1	.	.	.	.	.
COc1ccccc1C(C)NS(=O)(=O)c1cccs1 (configuration not stated)	.	.	/	/	-4.5
Cc1cc2nc(C)n(CCCNC(=O)Nc3cccc4ccccc34)c2cc1C	25	.	.	.	.
COc1ccc(C(O)P(=O)(OCC(C)C)c2ccc(N(C)C)cc2)c(OC)c1 (configuration not stated)	.	.	.	.	.
O=C(COc1coc(CN2CCc3ccccc3C2)cc1=O)Nc1cccc([N+](=O)[O-])c1	.	.	.	.	.
Cc1cc(OCC(=O)NCC2CCC(C(=O)O)CC2)c2c(C)c(C)c(=O)oc2c1 (configuration not stated)	.	.	.	.	.
C/C(=N\NC(=S)NCc1ccccc1)c1ccc2c(c1)OCCO2	25	.	.	.	.
COc1ccc(Cc2nc(C(=O)Nc3ccc(Cl)cc3)cs2)cc1	100	.	.	-18	.
Cc1ccc2nsnc2c1NC(=O)c1ccc([N+](=O)[O-])o1	.	.	.	.	.
CCc1nc2c(c(=O)c3ccccc3n2C)c(=O)n1CCc1ccc(OC)cc1	.	-12	/	/	.
COc1ccc(Nc2nc(N)nc(CN3CCC(Cc4ccccc4)CC3)n2)cc1	.	.	.	.	-4.4
OCCN(Cc1ccccc1)Cc1ccc(C(F)(F)F)cc1	.	-6.9	.	.	.
O=S(=O)(c1ccc(Cl)c(S(=O)(=O)N2CCCC2)c1)N1CCCC1	.	.	.	.	.
Cc1ccc(C)c(N2CCN(CCCNC(=O)CCC(=O)N3CCOc4ccc(Cl)cc43)CC2)c1	.	.	/	/	.
SMILES	TMEM16A inh	KCNK9 block	ANO1 activ	KCNK3 inh	Kir21 inh
CN(C)C(=O)c1ccc(NC(=O)c2cccc(S(=O)(=O)N3CCN(Cc4ccccc4)CC3)c2)cc1	/	/	.	.	/
CCCc1cc(-c2[nH]ncc2-c2ccc(C(=O)OCC)o2)c(O)cc1O	.	.	.	.	.
Cn1nnnc1SCC(=O)Nc1cc(S(=O)(=O)N2CCCC2)ccc1Cl	.	.	.	.	.
CCc1ccc2nc(N=C(N)N)nc(C)c2c1	.	.	.	.	-6.1
COc1cccc(/C=C/C(=O)c2ccc(C)c([N+](=O)[O-])c2)c1	.	.	.	.	-5.8
Cc1ccc(F)c(Oc2cc(NN3CCCCC3)c([N+](=O)[O-])cc2[N+](=O)[O-])c1	.	-7.33	.	.	.
COc1cc(C2CC(=O)c3c([nH]c(C(=O)OCCOC(C)C)c3C)C2)cc(OC)c1OC (configuration not stated)	100	.	.	.	.
Cc1ccc(S(=O)(=O)N/N=C2/CC(c3ccccc3)Oc3ccccc32)cc1[N+](=O)[O-] (configuration not stated)	100	.	.	.	.
Cc1ccc(NC(=O)COc2cccc(Oc3ccccc3)c2)cc1S(=O)(=O)N1CCOCC1	/	/	.	-8.8	/
Cc1sc(N(C(=O)CCc2ccccc2)c2ccc(C(=O)O)cc2)nc1-c1ccccc1	25	.	.	.	.
Cc1onc(-c2ccccc2)c1C(=O)NNC(=S)NC(=O)c1ccc(Br)cc1	100	.	.	.	.
O=C(NCCCNC(=O)c1cccs1)c1cccs1	.	.	-12	.	.
CCc1ccc(C(=O)Nc2ccc(OC)c(S(=O)(=O)N3CCCCC3)c2)cc1	/	/	.	.	/
O=C(COc1ccccc1)Nc1nnc(S(=O)(=O)N2CCCCCC2)s1	.	.	.	.	.
CN1CCc2c(sc(NC(=O)C3CCCN3S(=O)(=O)c3ccc(Cl)s3)c2C(N)=O)C1 (configuration not stated)	.	.	.	.	.
CC(=O)N/C(=N\c1nc(C)cc(C)n1)Nc1ccc2ccccc2c1	.	.	.	.	.
CCCCN(C)CC(O)Cn1cc(/C=C/C(=O)c2ccc(C)cc2)c2ccccc21 (configuration not stated)	.	.	.	.	-5.21
Cc1ccc(S(=O)(=O)N2CCCCC2)cc1NC(=O)c1cc2ccccc2o1	/	/	.	-9.02	/
COc1ccc2c(c1)[nH]c1c(N3CCN(Cc4ccc5c(c4)OCO5)CC3)ncnc12	100	.	.	.	.
CC(C)CCNC(=O)Cc1csc(-c2ccccc2)n1	.	.	.	.	.
Clc1ccccc1-c1nnc2n1-c1ccccc1SC2	.	.	.	.	.
Cc1cccc(C)c1NC(=S)N1CCCN(Cc2ccc(F)cc2)C1	.	.	.	.	.
O=C(Nc1sc2c(c1C(=O)NCc1cccnc1)CCCC2)c1ccco1	.	.	.	.	.
Cc1[nH]nc(-c2ccc(O)cc2O)c1-c1ccc(Cl)cc1	100	.	.	.	.
CC(=O)C(Cc1ccccc1)NC(=O)CN(C)Cc1ccccc1Cl (configuration not stated)	.	.	.	.	-4.9
CCN(CC)c1ccc(CN2CCCCCC2)cc1	.	.	.	.	.
CN(C)/C=C1\C(=O)N(C)N=C1C(F)(F)F	.	.	.	.	.
O=C1NC2(CCCCO2)CO1 (configuration not stated)	.	.	-11	.	.
Cc1cccc(N(CC(=O)NC2CCCCC2)C(=O)c2c(C)noc2C)c1	.	.	.	.	.
